Source: PubChem BioAssay (several laboratories)
p47phox inh = blocks human p47phox regulatory protein of NADPH oxidases; P14598; p47phox/p22phox peptide binding, fluorescence polarization, 2 h; inhibition, % at 24.7 µM; hit rate 0.53% among 220,000; AID 1274;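 active = inhibition above about 30%, limit read from the data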;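 note: 0% = p47phox with labelled peptide and 100% = labelled peptide alone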
Wee1 degr inh = blocks degradation of human Wee1 kinase; HeLa Luc-Wee1K328M stability, luciferase luminescence; 100% = proteasome inhibitor MG132 effect; reporter increase, % at 5 µM; hit rate 1.2% among 220,000;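 active = activation above the mean of all tested compounds plus 3 SD, set per screening run, cut at about 8.8% in these data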;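 note: cells exposed to compound for 20 h before luminescence read; 0% = DMSO alone and 100% = MG132 at 30 µM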
Target sequence (P30291 whole entry K328M): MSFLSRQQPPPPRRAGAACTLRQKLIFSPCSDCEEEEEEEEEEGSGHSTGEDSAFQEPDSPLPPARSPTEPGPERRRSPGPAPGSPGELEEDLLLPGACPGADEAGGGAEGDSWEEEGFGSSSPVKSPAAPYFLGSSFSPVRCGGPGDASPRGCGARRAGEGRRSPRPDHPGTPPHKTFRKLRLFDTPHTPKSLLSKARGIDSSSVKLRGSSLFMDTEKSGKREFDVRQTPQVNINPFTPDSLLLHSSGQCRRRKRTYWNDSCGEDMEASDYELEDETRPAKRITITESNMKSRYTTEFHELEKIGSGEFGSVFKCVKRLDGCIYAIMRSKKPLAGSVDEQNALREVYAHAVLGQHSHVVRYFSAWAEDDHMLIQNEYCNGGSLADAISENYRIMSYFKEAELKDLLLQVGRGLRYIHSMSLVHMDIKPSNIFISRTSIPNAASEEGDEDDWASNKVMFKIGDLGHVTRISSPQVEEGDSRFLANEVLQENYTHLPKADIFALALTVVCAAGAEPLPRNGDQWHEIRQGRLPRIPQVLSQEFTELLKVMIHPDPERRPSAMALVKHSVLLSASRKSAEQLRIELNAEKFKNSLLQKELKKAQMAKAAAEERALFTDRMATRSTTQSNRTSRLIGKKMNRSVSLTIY
PGE2 EP2 inh = EP2 receptor (human) inhibition; P43116; inhibition, % at 25 µM; C6 glioma cells expressing human EP2, cAMP TR-FRET; cells stimulated with saturating PGE2; hit rate 0.52% among 260,000;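 active = percent inhibition above 40 after rounding to a whole number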;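 note: rat C6 glioma host cells with rolipram phosphodiesterase inhibitor present; the protocol text gives 20 µM as final concentration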
EP2 modulator = EP2 receptor (human) modulation. P43116. EP2-expressing cells, cAMP HTRF FRET, PGE2 co-stimulation. induction, % at 25 µM. hit rate 0.83% among 260,000;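 active = compounds whose cAMP rise, as percent of the full-agonist control response, exceeds 60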;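 note: rat C6 glioma line stably carrying human EP2 under a CMV promoter; the protocol text gives 20 µM as final concentration; 100% = response of wells given 1 µM PGE2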
HSV replic up = increases HSV replication in cells. hit rate 0.005% among 220,000. maximum fold increase. HSV replication augmentation in cells, fold increase; in the data active = maximum fold increase above about 1.5; tested in PC3 cells
Furin inhibitor = human furin inhibition; P09958; hit rate 0.061% among 220,000; purified furin, fluorogenic substrate cleavage; inhibition, % at 20 µM or 30 µM; in the data active = inhibition above about 25%
* marks the source's active call; other numbers are inactive results; i = inactive; x = no result shown; ! = a repeat was not active. Only some compounds are listed: those with a hit (about 2.8% of all), similar ones and a draw of the others.

SMILES | p47phox inh | Wee1 degr inh | PGE2 EP2 inh | EP2 modulator | HSV replic up | Furin inhibitor
Oc1ccc([C@H](O)[C@@H]2CCCCN2)cc1O | x | x | 9.2 | -7.0 | x | x
CCCN1CCc2cccc3c2[C@H]1Cc1ccc(O)c(O)c1-3 | x | x | 43.3*! | 40.2 | i | x
COc1cc2cc(c1Cl)N(C)C(=O)C[C@H](OC(=O)C(C)C)[C@]1(C)O[C@H]1[C@@H](C)[C@H]1C[C@](O)(NC(=O)O1)[C@@H](OC)/C=C\C=C(\C)C2 | x | x | 52.2* | 23.2 | x | x
CC(Cc1ccccc1)NCc1ccccc1O (stereo not drawn) | -8.1 | 1.1 | 3.6 | 4.6 | i | 2.3
Cc1cccc(N2C(=O)NC(=O)/C(=C\C=C\c3ccco3)C2=O)c1 | -31.5 | 2.4 | 44.2* | -108.7 | i | 14.3
CNc1ccc2oc(C[C@H]3O[C@@]4(CC[C@H]3C)O[C@H]([C@H](C)C(=O)c3ccc[nH]3)[C@H](C)C[C@H]4C)nc2c1C(=O)O | 5.8 | x | 70.9* | 56.9 | i | -30.6
Cc1nc2c(=O)n(C)c(=O)nc-2n(C)n1 | 0.2 | -4.5 | 34.1 | -164.4 | x | -18.7
Fc1ccc(CNCCc2ccccc2)cc1 | -0.2 | -2.6 | 4.8 | 2.0 | i | -23.5
FC(F)(F)c1nc2ccc(SSc3ccc4nc(C(F)(F)F)[nH]c4c3)cc2[nH]1 | x | x | 78.9* | 21.0 | x | x
C[C@@H]1CC[C@@H]2N(C1)C[C@@H]1[C@](O)([C@H](O)C[C@]3(O)[C@H]4CC[C@@H]5[C@]6(O)O[C@@]4(C[C@@]13O)[C@@]5(C)CC[C@H]6O)[C@@]2(C)O | x | x | 47.8* | 11.3 | x | x
CCCCCCCCCOc1ccc2[nH]cc(CCN)c2c1 | 92.0* | -0.2 | 21.6 | x | i | x
Cn1c(O)c(C(=O)c2ccccc2)c(=O)n(C)c1=O | -0.6 | 0.2 | 7.6 | 1.5 | i | -16.4
O=C(C1CC(c2ccc(F)cc2)=NO1)N1CCC2(CC1)OCCO2 (stereo not drawn) | -13.7 | 2.4 | 2.0 | 18.1 | i | -14.2
C[C@@H]1O[C@@H](O[C@H]2C[C@@H](O)[C@]3(CO)[C@@H]4C(CC[C@]3(O)C2)[C@@]2(O)CC[C@H](C3COC(=O)C3)[C@@]2(C)C[C@H]4O)[C@H](O)[C@H](O)[C@H]1O (stereo partly drawn) | x | x | 12.2 | 18.7 | x | x
NC1=Nc2ccccc2Oc2ccccc21 | -5.2 | 10.2* | x | 0.0 | x | -17.2
C=CCn1ncc(CN2C3CCC2CC(O)(c2nccn2C)C3)c1C (stereo not drawn) | x | x | 6.8 | -8.6 | x | x
c1cncc(C2CCCCN2)c1 (stereo not drawn) | -2.9 | -1.9 | 12.1 | 7.3 | i | -25.4
C[C@@H]1C(=O)OC2[C@H](O)C34[C@@H]5OC(=O)[C@@]3(O[C@@H]3OC(=O)[C@H](O)[C@@]34[C@H](C(C)(C)C)[C@H]5O)[C@]21O (stereo partly drawn) | x | x | 9.7 | 1.6 | x | x
CN1C[C@@H](C(=O)N[C@@]2(C)O[C@@]3(O)[C@H]4CCCN4C(=O)[C@@H](Cc4ccccc4)N3C2=O)C=C2c3cccc4[nH]cc(c34)C[C@@H]21 | x | x | 65.8* | 3.3 | x | x
COc1cccc(-n2c(SCCN3CCCCC3)nc3ccccc3c2=O)c1 | x | x | 15.6 | -5.4 | x | x
CCOC(=O)C1C(C)C2C(=O)C=CCC2N1C (stereo not drawn) | x | x | 7.2 | 53.6 | x | x
CC(C)NC(=O)CN1C2CCC1CC(O)(c1ccccn1)C2 (stereo not drawn) | x | x | x | 5.0 | x | x
CCC(N)C(O)c1ccc(O)c(O)c1 (stereo not drawn) | x | x | 11.6 | 74.2* | x | x
C=CCn1c(O)c(C(C)=NC2CCN(Cc3ccccc3)CC2)c(=O)[nH]c1=O | -1.0 | 10.7* | 8.4 | 12.0 | i | -28.7
O=C1C(=O)c2ccccc2-c2ccccc21 | -3.3 | 2.6 | 44.6* | -37.8 | i | -10.4
CN1CC=C(/C=C/c2c[nH]c3ccccc23)CC1 | x | x | 9.6 | -109.3 | x | x
CCOC(=O)c1c(C)n(Cc2ccco2)c2ccc(OC)cc12 | -10.5 | 1.8 | 14.3 | 63.8* | i | 1.6
CCOc1cc(CN2C3CCC2CC(O)(c2nccn2C)C3)c(C)cc1OC (stereo not drawn) | x | x | 7.2 | 0.5 | x | x
